Source: PubChem BioAssay
Rab9 prom act: activators of Rab9 promoter; Huh7 Rab9 promoter-luciferase reporter, luminescence, 24 h; Potency, µM (titrated, usually from 9.22 µM), for the others: top-dose activation, negative = inhibition, usual class: activators; 2.8% of 320,000 active; also: % of control where 0% means no effect; nearly all actives have a fitted effect of over 60% in size
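Huh7 cells stably carrying Rab9 promoter–luciferase reporter, plated 1500 cells/well, compound added after 2 h and incubated 24 h at 37 °C; luciferase luminescence then read after 10 min with detection reagent.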
FLuc modulator: counter-screen for miR-21 project: firefly luciferase inhibitors or activators; P08659; purified FLuc, Km substrates, luminescence inhibition; Potency, µM (titrated, usually from 57.5 µM), for the others: at the highest dose activity change, negative = inhibition, most hits filed as inhibitors; 6.9% of 360,000 active; AID 588342;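 also: plate controls were vehicle for no effect and reference inhibitor for full effect; nearly all actives have a fitted effect of over 55% in size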
Target sequence (P08659 whole entry, looked up): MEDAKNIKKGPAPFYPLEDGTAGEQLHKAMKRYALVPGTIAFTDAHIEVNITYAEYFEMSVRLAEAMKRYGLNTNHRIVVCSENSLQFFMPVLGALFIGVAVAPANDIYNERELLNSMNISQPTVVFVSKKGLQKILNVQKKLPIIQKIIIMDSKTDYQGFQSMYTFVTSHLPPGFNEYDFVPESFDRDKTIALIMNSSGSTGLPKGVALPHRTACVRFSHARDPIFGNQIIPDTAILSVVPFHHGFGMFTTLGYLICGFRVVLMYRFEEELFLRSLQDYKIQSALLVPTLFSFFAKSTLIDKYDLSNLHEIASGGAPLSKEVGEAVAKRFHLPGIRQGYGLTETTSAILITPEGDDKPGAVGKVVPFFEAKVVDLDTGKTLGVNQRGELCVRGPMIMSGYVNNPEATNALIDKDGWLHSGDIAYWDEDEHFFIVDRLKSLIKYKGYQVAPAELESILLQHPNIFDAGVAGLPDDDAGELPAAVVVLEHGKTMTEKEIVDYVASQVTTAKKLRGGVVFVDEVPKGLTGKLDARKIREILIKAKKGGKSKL
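Purified P. pyralis luciferase, 10 nM final, with Km-level 10 uM D-luciferin and 10 uM ATP in 50 mM Tris acetate pH 7.5, 10 mM Mg acetate, 0.01% Tween-20, 0.05% BSA; 6-point qHTS titration about 60 µM downward; luminescence read.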
ELG1 repair inh: blocks ELG1-dependent DNA repair in HEK293T cells; HEK293T ELG1-luciferase reporter, luminescence, 16 h; DNA damage induced by 5-fluorouridine; Potency, µM (highest dose often 46.1 µM), without a hit: at the top dose activity change, negative = inhibition, usual class: inhibitors; 2.3% of 330,000 active; also: % is scaled to controls: 0 for no effect and ±100 for the full control effect; nearly all actives have a fitted effect of over 55% in size
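DMSO vehicle served as the neutral condition. Each well held 2,000 cells given 5-fluorouridine plus compound; after 16 hr at 37 °C/5% CO2, ONE-Glo was added and luciferase measured 30 min later.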
ELG1 genotox: genotoxicity induction in ELG1-luciferase HEK293T cells | HEK293T ELG1-luciferase reporter, luminescence, 16 h | Potency, µM (doses to about 46 µM), for inactives: at the top dose activity change, positive = activation, most hits filed as activators | 1.3% of 330,000 active | AID 504466; also: % of control where 0% means no effect; nearly all actives have a fitted effect of over 60% in size
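Genotoxicity was scored as increased ELG1-luciferase reporter signal, measured by ONE-Glo luminescence (30 min, room temperature). Compound or vehicle exposure of the HEK293T reporter cells lasted 16 hr at 37°C.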
NPC1 promoter act: activators of NPC1 promoter; Huh7 NPC1 promoter luciferase reporter, 24 h; Potency, µM (titrated, usually from 9.22 µM), inactives show at the highest dose activation, most hits filed as activators; 2.4% of 320,000 active; also: % of control where 0% means no effect; nearly all actives have a fitted effect of over 60% in size
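In 1536-well qHTS, Huh7 cells harboring an NPC1 promoter–luciferase construct received compound for 24 h; activation was quantified by luminescence following luciferase reagent addition.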
SMN2 splice up: increases expression of the SMN2 splice variant; 2.8% of 210,000 active; AID 1458; HEK293 SMN2-luciferase splicing reporter, luminescence, 30-36 h; Potency, µM (doses to about 46.1 µM), inactives show at the highest dose activity change, positive = activation, hits mostly activators; also: % of control where 0% means no effect; nearly all actives have a fitted effect of over 55% in size
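HEK293 cells carry an SMN2 […]–luciferase reporter in which exon 7 inclusion puts luciferase in frame. Cells were plated 10-12 h before compound addition, then incubated 30-36 h at 37C. ONE-Glo luminescence was read; sodium butyrate at 4.5 mM final served as control.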
An asterisk follows results filed as active; u = inconclusive; x = no result shown; [ ] = dose if it differs, or a comment. Only some compounds are listed: those with a hit (about 9.4% of all), similar ones and a draw of the others. Calls follow the shape of the dose curve; as a rule, active = well fitted curve in the direction sought with a large enough effect; inconclusive = small, poorly fitted or top-dose-only effect, or another doubt; inactive = no such curve, though single readings can be large; an effect the other way counts as inactive or inconclusive. Potency is read from the fitted curve at half-maximal effect.

SMILES | Rab9 prom act | FLuc modulator | ELG1 repair inh | ELG1 genotox | NPC1 promoter act | SMN2 splice up
COc1cccc(-c2nnc(Nc3nc4c(F)cccc4s3)o2)c1 | 3.2µM* | 4.8µM* | u | 11% | 2.8µM* | 11µM*
CC(=O)c1ccc(NC(=O)CCc2c(C)nn(-c3ccc4nnc(C)n4n3)c2C)cc1 | x | 0% | x | x | x | x
O=C(O)CCN1C(=O)CC(N2C(=O)/C(=C/c3ccc(Cl)cc3)SC2=S)C1=O (stereo not drawn) | 0% | 19µM* | -2% | -6% | -5% | 1%
CC(=O)NS(=O)(=O)c1ccc(NC(=O)c2cc(-c3ccc(C)cc3)nc3ccccc23)cc1 | 16% | 8.5µM* | 16% | 10% | 0% | 18%
O=C(NCCc1c[nH]c2ccccc12)c1ccc2c(c1)OCO2 | 1.3µM* | 6.7µM* | u | u | 1.1µM* | x
Clc1ccc2nc3c4ccccc4cnn3c2c1 | -3%[1.84 µM] | 1.9µM* | u | 8.2µM* | 10% | 2.8µM*
O=C(CN(Cc1ccco1)C(=O)Cn1nnc(-c2ccc(F)cc2)n1)NC1CCCC1 | -1% | 0% | -12% | -3% | -4% | -1%
CC(Sc1nc2ccccc2n1C)C(=O)Nc1ccc(N2CCOCC2)cc1 (stereo not drawn) | -2% | 17µM* | u | 21% | -1% | -17%
CC(=O)Nc1ccc(/C(C)=N/Nc2nc(N3CCOCC3)nc(N3CCOCC3)n2)cc1 | 8% | 0% | u | -3% | 6% | -12%
CC1(C)CC(NC(=S)Nc2ccc(S(N)(=O)=O)cc2)CC(C)(C)N1 | 0% | 1% | 0% | -3% | 0% | 11%
CCn1c(C)nc2cc(C(=O)NN=Cc3ccccc3OC(F)F)ccc21 | x | x | u | 15% | x | x
Cc1ccc(NC(=O)COC(=O)C2CC2)cc1Cl | 1% | 15µM* | u | 3% | -2% | x
COc1ccc(/C=C2\Oc3cc(OCC(N)=O)ccc3C2=O)cc1OC | 7% | 12µM* | -4% | 3% | -5% | x
CC(C)(C)OC(=O)N1CCC(NC(=O)c2[nH]cnc2C(=O)Nc2cccc(Cl)c2)CC1 | -1% | 1% | 18µM* | -5% | -3% | x
O=C(CSc1nc2c(c(=O)n1-c1ccccc1)SCC2)N1CCOCC1 | -4% | -2% | 3% | 0% | -2% | -8%
Cc1cc(C)cc(NC(=O)Nc2ccc3nc(N4CCN(C)CC4)cc(C)c3c2)c1 | x | -20% | x | x | x | x
Cc1oc2ncn(C)c(=O)c2c1C(=O)NCCCN1CCCCC1C (stereo not drawn) | x | -5% | x | x | x | x
CC(OC(=O)C1CC(=O)N(Cc2ccco2)C1)C(=O)Nc1cccc(C#N)c1 (stereo not drawn) | 2% | -1% | 16% | 1% | -1% | x
CCCN(CCC)c1cc(C)nc2nc(-c3ccc(Cl)cc3)nn12 | x | -2% | x | x | x | -7%
COc1ccc(CC(=O)Nc2cccc(/C(C)=N/NC(=O)c3cccc([N+](=O)[O-])c3)c2)cc1 | 0% | u | u | -10% | -3% | -17%
COc1ccc(/C=N\NC(=O)C2COc3ccccc3O2)cc1O (stereo not drawn) | -3% | 24µM* | u | 7% | -1% | x
COc1cccc(CNc2ccc3c(c2)ncn3C(C)C)c1OC | 4µM* | 17µM* | u | 14% | 4µM* | u
COc1ccc(C(=O)N2C(=S)NC(=O)/C2=C\c2ccc(C)cc2)cc1 | -3% | u | 24% | 0% | 3% | 24%
CC(=O)Nc1ccc(N2CCN(C(=O)c3cccs3)CC2)cc1 | -2% | 1% | 8% | 1% | 0% | -14%
CC/C=C\C/C=C\C/C=C\C/C=C\C/C=C\C/C=C\CCC(=O)NCCCC(=O)O | x | x | x | x | x | -8%
O=C(N=Nc1ccc(NOC(=O)c2ccccc2Br)cc1)c1ccccc1O | u | 8.5µM* | u | 3% | u | -29%
COc1ccc(/C=N/N=C/c2ccc(OC)cc2)cc1 | 4% | u | 20% | 4% | 3% | x
